# Results filed as inconclusive are left out. The source made the active and inactive calls. The call rests on the fitted dose curve; in most records, active means well fitted cell-killing curve with a large enough effect; inconclusive means small, poorly fitted or top-dose-only effect, or effect the other way; inactive means no such curve, though single readings can be large or run the other way.
# Experiment: Quantitative High-Throughput drug screen in 47 multiple myeloma cell lines against the NCATS MIPE library collection: AMO1_DSMZ cell viability assay (AID 1918927; further: nearly all actives have a fitted effect of over 30% in size;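 on viability, % of DMSO: 100% = DMSO only wells and 0% = cell-free media only wells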)
# Details: AMO1 myeloma cells viability, CellTiter-Glo ATP luminescence, 48 h; series mostly up to 45.8 µM; viability, % of DMSO: at the top concentration
# Procedure, shortened: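 Inhibition of cell viability is measured here. Each line was plated at 500 cells per well, treated with MIPE 4.0 drugs, kept 48 hours at 37C, then assayed for ATP content by CellTiter-Glo luminescence.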
# Potency means the concentration at half of the fitted maximal effect.
Structure (SMILES),"viability, % of DMSO",Potency
CC(C)(O)CC[C@@H](O)[C@](C)(O)[C@H]1CC[C@@]2(O)C3=CC(=O)[C@@H]4C[C@@H](O)[C@@H](O)C[C@]4(C)[C@@H]3CC[C@]12C,89.3% (inactive),–
Cc1cc(C(=O)NOCCO)c(Nc2ccc(I)cc2F)n(C)c1=O,–,0.118 µM (active)
CNC(=O)Nc1ccc(-c2nc(N3CC4CCC(C3)O4)c3cnn(C4CCC5(CC4)OCCO5)c3n2)cc1,–,0.0166 µM (active)
CCCCCCCCCCCC(CC1OC(=O)C1CCCCCC)OC(=O)C(CC(C)C)NC=O (stereo not given),115% (inactive),–
O=C(Nc1cccc(Nc2ncc(Br)c(NCCc3cnc[nH]3)n2)c1)N1CCCC1,131% (inactive),–
O=c1[nH]c(=O)n([C@H]2C[C@@H](O)[C@@H](CO)O2)cc1C=CBr,96.7% (inactive),–
CC1(C)[C@H](O[C@H]2O[C@H](C(=O)O)[C@@H](O)[C@H](O)[C@H]2O[C@@H]2O[C@H](C(=O)O)[C@@H](O)[C@H](O)[C@H]2O)CC[C@@]2(C)[C@H]1CC[C@]1(C)[C@H]2C(=O)C=C2[C@H]3C[C@@](C)(C(=O)O)CC[C@]3(C)CC[C@]21C,149% (inactive),–
Cn1cc(C=CC(=O)c2cccc(F)c2)cc1C=CC(=O)NO,–,18.7 µM (active)
COc1ccc(S(=O)(=O)Nc2cc(-c3c(O)ccc4ccccc34)c(O)c3ccccc23)cc1,–,14.8 µM (active)
CC(C(C)N1CC(=O)NC(=O)C1)N1CC(=O)NC(=O)C1 (stereo not given),–,0.332 µM (active)
COc1ccc(Nc2nccc(NCCO)n2)cc1,91.5% (inactive),–
C#CCC(Cc1cnc2nc(N)nc(N)c2n1)c1ccc(C(=O)N[C@@H](CCC(=O)O)C(=O)O)cc1 (stereo not given in full),120% (inactive),–
Cc1[nH]c(C=C2C(=O)Nc3ccccc32)c(C)c1CCC(=O)O,–,1.48 µM (active)
Cc1cn([C@@H]2O[C@H](CO)[C@@H](O)[C@H]2F)c(=O)[nH]c1=O,107% (inactive),–
COC(=O)C=CC(=O)OC,128% (inactive),–
COC(=O)[C@@H]1[C@H]2C[C@@H]3c4[nH]c5ccccc5c4CCN3C[C@@H]2CC[C@@H]1O,138% (inactive),–
NC(=O)c1cccc(-c2cccc(OC(=O)NC3CCCCC3)c2)c1,154% (inactive),–
CCCCCCCCCCCCCCCC(=O)OC[C@@H](NC(=O)C(Cl)Cl)[C@H](O)c1ccc([N+](=O)[O-])cc1,115% (inactive),–
CC(C=CC=C(C)C=CC1=C(C)CCCC1(C)C)=CC=CC=C(C)C=CC=C(C)C=CC1=C(C)CCCC1(C)C,–,20.9 µM (active)
COc1cc(C(=O)NC2CCN(C)CC2)ccc1Nc1ncc2c(n1)N(C1CCCC1)CCC(=O)N2C(C)C,–,9.35 µM (active)
C=C[C@@H]1CN2CCC1C[C@H]2[C@H](O)c1ccnc2ccc(OC)cc12 (stereo not given in full),73.1% (inactive),–
COc1ccc(CCC(=O)c2c(O)cc(O[C@@H]3O[C@H](CO)[C@@H](O)[C@H](O)[C@@H]3O[C@@H]3O[C@@H](C)[C@H](O)[C@@H](O)[C@@H]3O)cc2O)cc1O,110% (inactive),–
c1coc(CNc2ncnc3nc[nH]c23)c1,104% (inactive),–
CC(C)NC[C@@H](C(=O)N1CCN(c2ncnc3c2[C@H](C)C[C@H]3O)CC1)c1ccc(Cl)cc1,–,4.18 µM (active)
N#CC(=C(O)c1ccc(Cl)cc1Cl)c1nc2cc(Cl)ccc2c(=O)[nH]1,–,1.05 µM (active)
